Ten molecules from PubChem BioAssay can be followed below.

SMILES strings stand for the structures. Results filed as inconclusive are left out. Active and inactive are the calls of the source.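 Rule for the calls, unless noted: active = Her2 level under about 52% in both replicate screens, with viability over 70% of control (limit read from the data); inconclusive = Her2 under the limit in one screen only, or viability under 70%; inactive = Her2 level above the set limit.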

Test [1] in a line: Her2 expression decrease, cell viability multiplex – SKBR3 breast tumor cells, AlphaScreen, ATP viability, primary screen (AID 461).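 For Her2 level: lower value means less Her2 protein in the cells.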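 For viability: percent of carrier control wells set as 100% viability.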 As to conditions: SKBR3 Her2 protein level, 18-24 h, measured here: SKBR3 viability, ATP luminescence, at 10 µM. For orientation: In Alpha technology, singlet oxygen from a donor bead excites a nearby acceptor bead.
Test [2] concerns the target Receptor tyrosine-protein kinase erbB-2 (Homo sapiens) (UniProt P04626). The test is described as above. The note with it: 18-24 h, at 10 µM, stronger effect = lower value.
The nature of test [3]: reduced viability of SK-BR-3 breast cancer cells – cell-based, 24 h, human, pilot screen (AID 572;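 active = viability at or below 10% of carrier control in both of two separate runs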;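 note: compound exposure lasted between 18 and 24 h rather than exactly 24 h; 100% = carrier-treated control wells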). The note with it: SK-BR-3 viability, CellTiter-Glo luminescence, at 10 µM, stronger effect = lower value. (Cellular ATP, detected with luciferase, serves as a proxy for viable cell number.)
Test [4] can be described thus: HUVEC growth inhibition – cell-based, human, primary screen (AID 575;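 active = viability at or below 30% in both replicate assays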;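 note: 100% = median of untreated cell wells with 0.1% DMSO on each plate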). The note with it: HUVEC proliferation, CellTiter-Glo luminescence, 72 h; at 10 µM; stronger effect = lower value.
Test [5] can be described thus: H69AR cell proliferation blockers – human, duplicate replicates, primary screen (AID 580;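 active = viability at or under a set limit in both replicates, limit being median viability minus 3 SD, cut at about 48% in these data, passing the limit was not always enough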;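 note: 100% = mean luminescence of untreated wells and 0% = no signal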). As to conditions: H69AR lung tumor cells viability, ATP luminescence, 72 h; at 10 µM; stronger effect = lower value.
The nature of test [6]: MRP1 drug-resistance reversers in H69AR cells – cell-based, doxorubicin co-treatment, pilot screen (AID 601;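 active = viability loss from added drug above about 55%, and viability with drug at most 40%, in both replicates, limit read from the data, passing the limit was not always enough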). As to conditions: CellTiter-Glo, 72 h, at 10 µM; for differential viability (reversal): stronger effect = higher value.
Test [7] can be described thus: yeast transport mutant growth inhibition pilot in 384-well plates, post-Golgi transport modulator project (AID 636; in the data active = inhibition above about 31%). The note with it: absorbance 615 nm, about 18 h, stronger effect = higher value.
A short description of test [8]: growth suppression of yeast trafficking mutant, preliminary HTS, modulators of trafficking downstream of Golgi apparatus project, 1536-format plate, OD 615 nm (AID 637; in the data active = inhibition above about 30%). The note with it: yeast transport mutant growth, absorbance 615 nm, 18 h; stronger effect = higher value.
Test [9] in a line: S. cerevisiae growth inhibition in restrictive medium, OD615, pilot screen, restrictive growth control, yeast lifespan reduction project (AID 706;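 active = growth inhibition above a set limit, 3 SD over mean compound inhibition, in both replicates, cut at about 43% in these data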;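 note: modified DeaD lifespan yeast strain shifted to restrictive glucose medium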). The note with it: OD615, 48 h, at 10 µM, stronger effect = higher value.
A short description of test [10]: doxorubicin toxicity protection in MRP-1 cells – H69AR cells, CellTiter-Glo, duplicate, MRP-1 activator project, pilot screen (AID 807;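 active = viability increase at or above a cutoff of the median across tested compounds plus 3 SD, cut at about 8.5% in these data, passing the limit was not always enough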;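 note: compound pretreatment 18-22 h then 72 h combined with doxorubicin; 0% = doxorubicin alone and 100% = vehicle without doxorubicin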). As to conditions: H69AR viability with doxorubicin, CellTiter-Glo luminescence; at 10 µM; stronger effect = higher value.
The nature of test [11]: viability of HCT116 without oncogenic beta-catenin – human colon tumor cells, pilot screen (AID 823;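 active = cell viability at or below a set limit in both duplicate runs, the limit being the all-compound median minus 4 SD, cut at about 23% in these data, passing the limit was not always enough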;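 note: 0% = wells killed by 20 µM Hyamine and 100% = untreated DMSO cell wells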). The note with it: HCT116 beta-catenin knockout viability, CellTiter-Glo, 60 h; at 10 µM; stronger effect = lower value.
Test [12] in a line: viability of PTEN-null HCT116 cells – cell-based, HCT116 clonal line, CellTiter-Glo, pilot screen (AID 824;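 active = viability at or below 27.92% in each of two runs, the all-compound median minus 4 SD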;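 note: 0% = 20 µM Hyamine control and 100% = vehicle cell control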). The note with it: HCT116 PTEN-deleted viability, 60 h, at 10 µM, stronger effect = lower value.
Test [13] can be described thus: RAM pathway blockade in budding yeast – dse1pr::URA3 reporter, 5-FOA selection, pilot screen (AID 869;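 active = inhibition over a set limit, the all-compound mean plus 3 SD, in both replicate runs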;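 note: 0% = DMSO wells with no growth and 100% = 10 µM 1-NA-PP1 with full growth; RAM network block rescues cells from 5-FOA so hits raise OD615 growth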). The note with it: S. cerevisiae dse1pr::URA3 5-FOA growth, OD615, 2 d; at 10 µM; stronger effect = higher value; strain carries analog-sensitive mutant Cbk1 kinase.
Test [14] is described as follows: RAM signaling pathway blockade in yeast – S. cerevisiae, Pdr1DBD-CYC8 efflux-inhibited sensitized strain, primary screen (AID 1298;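 active = RAM network inhibition above 8.4% in each of two replicates, 3 SD over the compound average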;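 note: 0% = DMSO untreated cells without growth and 100% = 10 µM 1-NA-PP1 full growth; higher means more yeast growth rescued from 5-FOA killing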). As to conditions: S. cerevisiae cbk1-as DSE1-URA3 strain, 5-FOA growth OD615, 2 d; at 50 µM; stronger effect = higher value.
A short description of test [15]: S. cerevisiae growth inhibition in permissive medium (OD615), pilot counter-assay for S. cerevisiae lifespan shortening project, permissive growth control (AID 705;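 active = growth inhibition above 25% in both replicates, a cutoff set 3 SD above the mean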). As to conditions: OD615, 24 h, at 10 µM, stronger effect = higher value.
The mark [16] stands for this setting: H69AR cells + 2 uM doxorubicin, measured here: viability with 2 uM doxorubicin, stronger effect = lower value.
Where [17] appears, read: H69AR cells, compound alone cytotoxicity.

Chain of Receptor tyrosine-protein kinase erbB-2 (Homo sapiens) (P04626 whole entry, looked up): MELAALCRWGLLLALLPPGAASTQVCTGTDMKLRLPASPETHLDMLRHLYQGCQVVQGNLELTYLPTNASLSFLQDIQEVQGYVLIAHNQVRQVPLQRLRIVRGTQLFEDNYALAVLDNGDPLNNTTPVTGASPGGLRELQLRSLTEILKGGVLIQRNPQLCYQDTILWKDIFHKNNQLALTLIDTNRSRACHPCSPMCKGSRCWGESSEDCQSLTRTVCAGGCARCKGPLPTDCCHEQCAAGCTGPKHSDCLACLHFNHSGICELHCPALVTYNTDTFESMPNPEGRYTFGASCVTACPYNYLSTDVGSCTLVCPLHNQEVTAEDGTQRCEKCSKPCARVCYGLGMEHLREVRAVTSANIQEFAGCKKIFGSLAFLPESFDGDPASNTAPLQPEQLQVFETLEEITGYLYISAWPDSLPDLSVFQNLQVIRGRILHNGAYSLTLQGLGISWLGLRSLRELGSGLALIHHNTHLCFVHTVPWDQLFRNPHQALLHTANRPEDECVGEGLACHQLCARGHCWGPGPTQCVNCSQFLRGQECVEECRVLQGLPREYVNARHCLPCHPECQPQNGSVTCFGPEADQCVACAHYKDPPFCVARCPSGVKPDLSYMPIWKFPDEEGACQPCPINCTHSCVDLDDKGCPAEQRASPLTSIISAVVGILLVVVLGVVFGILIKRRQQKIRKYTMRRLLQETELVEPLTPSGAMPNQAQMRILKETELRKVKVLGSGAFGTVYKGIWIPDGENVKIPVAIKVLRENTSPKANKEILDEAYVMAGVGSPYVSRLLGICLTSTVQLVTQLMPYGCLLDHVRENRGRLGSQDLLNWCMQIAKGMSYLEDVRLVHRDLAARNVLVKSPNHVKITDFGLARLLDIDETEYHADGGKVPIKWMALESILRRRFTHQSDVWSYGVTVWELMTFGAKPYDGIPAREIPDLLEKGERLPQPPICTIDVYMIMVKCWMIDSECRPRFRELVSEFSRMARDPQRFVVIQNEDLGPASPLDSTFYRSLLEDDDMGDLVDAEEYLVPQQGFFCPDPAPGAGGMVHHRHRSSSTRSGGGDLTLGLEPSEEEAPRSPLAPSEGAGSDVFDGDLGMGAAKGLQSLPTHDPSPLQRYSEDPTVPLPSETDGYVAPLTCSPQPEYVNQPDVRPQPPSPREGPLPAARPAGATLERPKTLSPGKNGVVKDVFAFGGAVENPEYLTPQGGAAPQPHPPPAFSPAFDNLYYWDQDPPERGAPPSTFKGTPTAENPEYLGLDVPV

As for `O=C(Cn1ncc2c1-c1ccccc1OC2)N1CCc2ccccc21`, the viability in test [1] is 83.5%; in test [3], 83.5% (inactive); in test [4], 96.2% (inactive); in test [5], 84.3% (inactive); in test [6] (setting [16]), 85.2%; in test [6] (setting [17]) it was 84.3%. Besides, the results for the viability in test [11] and in test [12] were 93.4% (inactive) and 88.4% (inactive), respectively. Also, the Her2 level in [2] was 100% (inactive). The differential viability (reversal) in [6] (H69AR cells + 2 uM doxorubicin) was -0.91% (inactive). Moreover, the inhibition in test [7] was 0.51% (inactive); in test [8], -5.33% (inactive); in test [13] it was -0.23% (inactive). For the same molecule, the growth inhibition in test [9] was -6.7% (inactive). Moreover, in test [10], the viability increase was -0.77% (inactive). For the same molecule, the RAM network inhibition in [14] is 6.41% (inactive).

On to `CCOC(=O)c1[nH]c(C)c(C(=O)Nc2ccc(C)cc2C)c1C`, for which the viability was 91.5% in test [1]; 91.5% (inactive) in [3]; 54.8% (inactive) in [4]; 22.2% (active) in test [5]; 50.7% in test [6] (setting [16]); 22.2% in test [6] (setting [17]). The viability in test [12] was 32.8% (inactive). Moreover, the Her2 level in test [2] is 92% (inactive). Also, the differential viability (reversal) in test [6] (H69AR cells + 2 uM doxorubicin) was -28.5% (inactive). The results for the inhibition in test [7], in test [8] and in test [13] were -3.72% (inactive), -3.5% (inactive) and 1.79% (inactive), respectively. The growth inhibition in test [15] is -12.6% (inactive); in [9] it was -5.29% (inactive). For the same molecule, the viability increase in [10] was -6.07% (inactive). Moreover, the RAM network inhibition in test [14] is 0.04% (inactive).

As to `CCn1c2ccccc2c2cc(Nc3cc(C)nc4ncnn34)ccc21`, the viability in test [1] is 93%; in test [3] it was 93% (inactive); in test [4], 18.1% (active); in test [5] it was 29.4% (active); in test [6] (setting [16]), 57.4%; in [6] (setting [17]), 29.4%. In addition, the viability in test [12] was 12.2% (active). In addition, in test [2], the Her2 level was 49% (active). For the same molecule, the differential viability (reversal) in test [6] (H69AR cells + 2 uM doxorubicin) is -28% (inactive). Besides, the inhibition was -1.6% (inactive) in test [7], 0% (inactive) in [8] and -0.255% (inactive) in [13]. In addition, the growth inhibition in test [9] is 72.4% (active). Moreover, the viability increase in test [10] was -7.76% (inactive). Moreover, the RAM network inhibition in test [14] was -1.23% (inactive).

With `COc1ccc(-n2ncc3c(N4CCN(c5cccc(C)c5C)CC4)ncnc32)cc1`, the viability is 88% in [1]; 88% (inactive) in test [3]; 11.3% (active) in test [4]; 27.1% (active) in test [5]; 21.7% in test [6] (setting [16]); 27.1% in [6] (setting [17]). For the same molecule, the Her2 level in test [2] is 79% (inactive). In addition, the differential viability (reversal) in test [6] (H69AR cells + 2 uM doxorubicin) is 5.39% (inactive). In addition, the inhibition was -2.4% (inactive) in test [7], -2.17% (inactive) in [8] and 1.51% (inactive) in test [13]. For the same molecule, the growth inhibition is -5% (inactive) in test [15] and -6.91% (inactive) in test [9]. Further, in test [10], the viability increase was -7.5% (inactive). The RAM network inhibition in test [14] is 7.15% (inactive).

For `Cc1ccc(N(C(=O)C2CCC(=O)N2)C2(C(=O)NC3CCCCC3)CCCCC2)cc1` (stereo not drawn), the viability in test [1] is 110%; in [3] it was 110% (inactive); in test [4] it was 108% (inactive); in test [5] it was 98.4% (inactive); in test [6] (setting [16]), 94.9%; in test [6] (setting [17]), 98.4%. For the same molecule, in [12], the viability was 92.9% (inactive). In addition, the Her2 level in test [2] was 99% (inactive). The differential viability (reversal) in test [6] (H69AR cells + 2 uM doxorubicin) was 3.47% (inactive). Further, the inhibition is -0.55% (inactive) in [7], -0.79% (inactive) in [8] and 2.28% (inactive) in test [13]. Also, the figures for the growth inhibition in test [15] and in test [9] were -9.55% (inactive) and -6.46% (inactive), respectively. For the same molecule, in test [10], the viability increase was -2.37% (inactive). In addition, the RAM network inhibition in test [14] is 1.79% (inactive).

As to `C=CCn1c(COc2ccc(CC)cc2)nnc1SC/C(O)=C(\C#N)c1nc2ccccc2[nH]1`, the viability in test [1] is 86.5%; in test [3], 86.5% (inactive); in test [4], 59.8% (inactive); in test [5], 106% (inactive); in test [6] (setting [16]) it was 107%; in [6] (setting [17]), 106%. The viability in test [11] is 92.6% (inactive); in test [12] it was 91.3% (inactive). In test [2], the Her2 level was 88% (inactive). Besides, the differential viability (reversal) in [6] (H69AR cells + 2 uM doxorubicin) was -1.07% (inactive). For the same molecule, the inhibition in test [7] was -0.92% (inactive); in test [8], -6% (inactive); in [13], 2.46% (inactive). The growth inhibition is 1.15% (inactive) in test [15] and 0.59% (inactive) in test [9]. Further, the RAM network inhibition in [14] was 6.17% (inactive).

Take `COC(=O)c1cn(NC(=O)c2cccnc2)c(=O)c2ccccc12`: the viability in test [1] is 88%; in test [3] it was 88% (inactive); in [4] it was 101% (inactive); in test [5], 103% (inactive); in [6] (setting [16]), 100%; in test [6] (setting [17]), 103%. Moreover, the viability in test [11] is 101% (inactive); in [12], 99% (inactive). The Her2 level in test [2] was 84% (inactive). Also, the differential viability (reversal) in test [6] (H69AR cells + 2 uM doxorubicin) was 2.79% (inactive). In addition, the inhibition in test [7] was -7.26% (inactive); in [8], 1.11% (inactive); in test [13] it was 0.92% (inactive). Further, the growth inhibition in test [15] is -2.23% (inactive); in test [9], 0.94% (inactive). Besides, in test [14], the RAM network inhibition was 5.05% (inactive).

As for `Clc1ss/c(=N\c2ccccn2)c1Cl`, the viability is 100% in test [1]; 100% (inactive) in [3]; 77.8% (inactive) in test [4]; 76.6% (inactive) in [5]; 72.3% in [6] (setting [16]); 76.6% in test [6] (setting [17]). Moreover, the viability in test [12] was 96.8% (inactive). Further, the Her2 level in test [2] is 77% (inactive). For the same molecule, the differential viability (reversal) in test [6] (H69AR cells + 2 uM doxorubicin) was 4.38% (inactive). Besides, the inhibition was -9.18% (inactive) in [7], 2.06% (inactive) in test [8] and 1.77% (inactive) in test [13]. Besides, the growth inhibition in test [15] was 3.12% (inactive); in test [9], 19.3% (inactive). Moreover, in test [10], the viability increase was -5.42% (inactive). Also, the RAM network inhibition in test [14] was 3.89% (inactive).

On to `CC(C)CCSc1nc2c(c(=O)[nH]c(=O)n2C)n1CCCc1ccccc1`, for which the viability is 87.5% in test [1]; 87.5% (inactive) in test [3]; 46.7% (inactive) in test [4]; 58.9% in test [6] (setting [16]); 50% in test [6] (setting [17]); 68.8% (inactive) in test [11]. In test [12], the viability is 59.1% (inactive). In addition, the Her2 level in [2] is 71% (inactive). In test [6] (H69AR cells + 2 uM doxorubicin), the differential viability (reversal) is -8.95% (inactive). Further, the inhibition was -3.73% (inactive) in [7], 4.17% (inactive) in [8] and 3.84% (inactive) in [13]. The growth inhibition is -11.8% (inactive) in test [15] and -9.37% (inactive) in test [9]. Further, in test [10], the viability increase was -4.55% (inactive). The RAM network inhibition in test [14] was 9.02% (inactive).

Regarding `COc1cccc(CNC(=O)CCS(=O)(=O)c2cccc3nsnc23)c1`, the viability in test [1] was 106%; in test [3], 106% (inactive); in [4] it was 105% (inactive); in test [5], 89.6% (inactive); in [6] (setting [16]), 96.6%; in [6] (setting [17]), 89.6%. Moreover, the viability in [12] was 97.1% (inactive). The Her2 level in [2] was 91% (inactive). In addition, in [6] (H69AR cells + 2 uM doxorubicin), the differential viability (reversal) is -6.93% (inactive). The results for the inhibition in [7], in [8] and in test [13] were -7.67% (inactive), 0.95% (inactive) and 1.32% (inactive), respectively. The growth inhibition in test [15] is -8.72% (inactive); in test [9], -10.3% (inactive). The viability increase in [10] is -2.45% (inactive). In addition, the RAM network inhibition in test [14] was 0.77% (inactive).

The viability is a read-out of living cells in per cent, often relative to untreated cells. Usually inhibition stands for the drop in the measured response relative to a control, in per cent.
